Laboratory results: PubChem BioAssay AID2130 (The Scripps Research Institute Molecular Screening Center, 2009)
Screen size: about 320,000 compounds; about 1,700 (0.53%) were called active. The sample holds actives, similar compounds and a random draw of the others, so the mix is not that of the screen.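 The calls were made as follows: active = inhibition above the campaign mean of all compounds plus 3 SD (cut at about 26% in these data); inactive = the rest.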

Target: Protein phosphatase methylesterase 1 (Homo sapiens) (UniProt Q9Y570)
Assay: PME-1 inhibitors via competitive probe labeling, primary screen, biochemical, fluorescence polarization, FP-Rh probe, HTS (AID 2130);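 also: competitive labeling of PME-1 active site by serine hydrolase directed probe; 0% = PME-1 with DMSO and 100% = wells lacking PME-1 enzyme; inhibitors block probe labeling so polarization falls and inhibition rises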
Conditions: recombinant PME-1, FP-Rh probe fluorescence polarization; at 5.9 µM; stronger effect = higher value

Chain of Protein phosphatase methylesterase 1 (Homo sapiens) (Q9Y570 whole entry, looked up): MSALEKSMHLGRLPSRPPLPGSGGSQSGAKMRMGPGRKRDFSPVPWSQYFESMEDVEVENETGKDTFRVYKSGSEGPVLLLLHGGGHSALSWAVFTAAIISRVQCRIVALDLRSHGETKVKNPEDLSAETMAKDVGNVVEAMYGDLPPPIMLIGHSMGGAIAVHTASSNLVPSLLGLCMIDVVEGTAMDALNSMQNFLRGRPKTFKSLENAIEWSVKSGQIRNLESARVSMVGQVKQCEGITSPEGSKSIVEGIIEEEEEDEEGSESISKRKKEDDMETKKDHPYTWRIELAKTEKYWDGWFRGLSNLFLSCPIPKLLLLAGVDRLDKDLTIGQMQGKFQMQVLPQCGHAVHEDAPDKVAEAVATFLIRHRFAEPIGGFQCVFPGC

inhibition, inactive:
CCOC(=O)c1c(C)oc2ccc(OCC(=O)N(CC)CC)cc12 -5.01%
O=C(Oc1ccc([N+](=O)[O-])cc1)c1ccc(Cl)c(S(=O)(=O)N2CCCCC2)c1 -1.4%
Cc1cccc(N2CCN(Cc3nc(C4CC4)no3)CC2)n1 0.08%
O=S(=O)(NCCc1ccc(Cl)cc1)c1cccs1 6.08%
COc1ccc(NS(=O)(=O)c2cc(C(=O)Nc3ccccc3C(=O)O)ccc2C)cc1 -3.94%
CCC(C(=O)NC1CCCC1)N(C(=O)Cn1nnc(-c2ccc(C)o2)n1)c1ccc(OC)c(OC)c1 (stereo not given) 2.08%
Cc1cc(C)c(C)c(S(=O)(=O)Nc2ccc(O)cc2)c1C 6%
CCN(CC)C(=O)CSC(Nc1cccc(F)c1)=C(C#N)C#N -5.27%
COc1ccc(Cn2nnc3c(=O)[nH]c(C4CCN(C(=O)c5ccccc5Cl)CC4)nc32)cc1 10.2%
CCOC(=O)Cc1c(C)nc2c(C#N)c(C)nn2c1C -0.83%
Cc1ccccc1CCN(CC(=O)NC1CCCCC1)C(=O)c1csnn1 3.53%
CC(=O)N1CC[n+]2c(-c3ccc([N+](=O)[O-])cc3)csc21 -1.65%
Cc1ccc2nc(SCC(=O)N3CCN(c4ccccc4)CC3)nc(=O)n2c1 11.8%
CC(C)(C)C(=O)N(Cc1ccccc1)c1ccccn1 -3.74%
O=c1[nH]c2cccnc2n1-c1ccc([N+](=O)[O-])cc1 5.31%
N=c1n(CCc2ccccc2)c2ccccc2n1Cc1ccccc1F -11%
COc1cc(OC)cc(C(=O)NNC(=O)CCOc2ccccc2OC)c1 -2.05%
CN(Cc1c(F)cccc1Cl)S(=O)(=O)c1cccs1 4.21%
CCOC(=O)[C@H]1CCC[C@@H](NS(=O)(=O)c2ccc(NC(C)=O)cc2)C1 1.52%
N#CCCN(C(=O)COC(=O)C1CCN(c2ccc(C(F)(F)F)cn2)CC1)c1ccc(F)cc1 1.79%
COc1ccc(N2C(=O)c3ccccc3NC2c2ccc(OC)c(CN3CCOCC3)c2)cc1 (stereo not given) -3.55%
COc1ccccc1N1CCN(C(=O)CCS(=O)(=O)c2ccc3c(c2)NC(=O)C(C)S3)CC1 (stereo not given) -1.07%
CCc1ccc(C(=O)CSc2nnc(C)c(=O)[nH]2)cc1 -6.05%
COc1ccc(CN(C(=O)CSc2nnc(-c3ccc(OC)c(OC)c3)o2)c2ccc(F)cc2)cc1 -0.21%
Cc1cc(OCC(=O)NCC(O)c2ccccc2)c2c(C)c(C)c(=O)oc2c1 (stereo not given) 1.37%
Nc1nc(CC(=O)CSc2ccc(Cl)cc2)nc(Nc2ccc(F)cc2)n1 0.37%
Oc1ccc(N=Cc2sc3ccccc3c2Cl)cc1 14.5%
CCOc1cc(C(=O)Nc2c(C)ccc3nsnc23)cc(OCC)c1OCC -3.07%
Cc1ccc(-c2csc(-c3cc(C)on3)n2)cc1 -0.04%
Cc1cccc(Nc2nc(-c3ccccc3)cs2)n1 9.05%
Cc1cc(C)c2nc3nc(C)cc(C)c3c(N)c2c1 -3.32%
COc1ccc(CN2CCCC(C(=O)c3ccc(Cl)cc3)C2)cc1Cn1cncn1 (stereo not given) 4.9%
COC(C(=O)Nc1ccc(C(C)=O)cc1)c1ccccc1 (stereo not given) -5.79%
Cc1nc(N=C(N)N)nc2c(C)cccc12 -4.31%
CCC(C)(C)N=C(NC#N)Nc1cccnc1 -2.16%
O=c1[nH]cnc(O)c1C(c1ccc(F)cc1)c1c(O)nc[nH]c1=O -2.73%
CCCN(C(=O)CSc1nnnn1C)c1c(N)n(Cc2ccccc2)c(=O)[nH]c1=O 0.95%
O=C(Nc1ccc(C(F)(F)F)cc1)c1cccc(-n2cnnn2)c1 -9.13%
COc1cccc(N2C(=O)CC(N3CCc4ccccc4C3)C2=O)c1 (stereo not given) 1.67%
COc1ccc(CC(NC(C)=O)C(=O)NC2CCN(C(=O)Nc3ccc(C#N)cc3)CC2)cc1OC (stereo not given) 2.43%
Cc1ccc(S(=O)(=O)n2cnc3ccccc32)c(C)c1 -0.58%
CCc1nc2nc(C)c(NS(=O)(=O)c3ccc4c(c3)CCCC4)c(=O)n2[nH]1 3.49%
CCc1nnc(NC(=O)CSc2nc(SC)ns2)s1 -0.14%
CCOC(=O)c1ccc(NC(=O)c2cc(=O)[nH]c3ccccc23)cc1 -7.83%
Cn1nccc1NC(=O)Nc1ccc(OC(F)(F)F)cc1 8.73%
Cc1cc(=O)oc2cc(NC(=O)C3CC(=O)N(Cc4ccccc4)C3)ccc12 (stereo not given) 7.03%
COc1ccc(C(=O)CC(=O)C(=O)Nc2cc([N+](=O)[O-])ccc2OC)cc1 -2.97%
Cc1cccc(COc2ccccc2/C=N/Nc2ccc([N+](=O)[O-])cc2)c1 11.9%
CCOC(=O)c1nc(Nc2ccc(C(=O)OC)cc2)c2ccccc2n1 -3.8%
COc1ccc(Nc2nc(-c3cccnc3)nc3ccccc23)cn1 0.55%
CS(=O)(=O)N(CC(=O)Nc1ccc(F)cc1F)c1cccc([N+](=O)[O-])c1 -2.56%
COC(=O)C1=C(C)NC(=S)NC1c1ccc(OCC(=O)N2CC(C)OC(C)C2)c(OC)c1 (stereo not given) 4.05%
CCCOc1ccc(CN(CCO)CCO)cc1C(=O)OC 1.19%
Cc1occc1C(=O)NC1CCCN(Cc2ccc(CC(C)C)cc2)C1 (stereo not given) 5.69%
CCOC(=O)c1c(C)oc(C)c(C(=O)OCC)c1=O 2.67%
CCc1nnc(NC(=O)c2cccc(S(=O)(=O)N(C)c3ccc(OC)cc3)c2)s1 -0.95%
Cc1ccc(C2Nc3cccc4cccc(c34)N2)cc1 1.72%
CSc1ncccc1C(=O)N1CCCC(CCC(=O)NCc2ccccc2F)C1 (stereo not given) -3.09%
CCOC(=O)c1c(N)sc(C(C)=O)c1C 3.77%
CCOC(=O)N1CCN(C(=O)COCc2cc(-c3ccc4c(c3)OCO4)on2)CC1 -4.28%
CC(=O)Nc1ccc(S(=O)(=O)N2CCC(C(=O)N[C@@H](Cc3ccccc3)C(=O)O)CC2)cc1 -6.81%
O=c1c2ccccc2nc(N/N=C/c2ccccc2)n1O -3.42%
CN(C)C(=O)c1ccc2c(c1)C1C3CCC(C3)C1C(c1ccccc1)N2 (stereo not given) 8.08%
CCN=C1S/C(=C\c2cc(Br)ccc2OCC(=O)OCC)C(=O)N1CC 3.9%
COc1ccccc1-c1sc2ccccc2c1-c1ccc(Br)nc1 -9.82%
Cc1cc(OC(=O)c2ccc(OC(C)C)cc2)c([N+](=O)[O-])c(=O)[nH]1 -4.45%
CCOc1cc(/C=N/NC(=O)c2cc(-c3ccccc3)nc3ccccc23)ccc1O -7.58%
COc1cccc(/C=N/Nc2cc(C)nc(-c3ccccc3O)n2)c1O 23.9%
O=C(CCC1CCCN(Cc2ccc(O)c(Cl)c2)C1)NCc1ccccc1F (stereo not given) -1.64%
CC(=O)c1ccc(OCC(O)CN2CCN(S(=O)(=O)c3cccc(Br)c3)CC2)cc1 (stereo not given) 7.43%
COc1ccc(CNC(=O)COc2ccccc2C(=O)c2cnn(-c3ccccc3)c2)cc1OC -5.4%
CCN1CCN(C(=O)Cn2nc(C)n3c(cc4c(OC)cccc43)c2=O)CC1 -4.63%
Cc1ccc(-n2c(SCC(=O)N3CCC(C(=O)O)CC3)nc3ccccc3c2=O)cc1C 5.62%
Cc1cc(C)cc(NC(=S)NCc2ccc(F)cc2)c1 7.45%
Clc1ccc(-c2cc(COc3ccccc3)no2)cc1Cl -8.92%
CCOC(=O)C1Sc2[nH]c(=O)sc2C(c2ccc(Cl)cc2)C1C(=O)OCC (stereo not given) 9.44%
COc1cc(/C=N\Nc2nc(-c3cccs3)c(NC(C)=O)s2)ccc1O 7.62%
Cc1ccc(N(Cc2ccc(C(=O)Nc3ccccc3C(=O)NCc3ccco3)cc2)S(C)(=O)=O)cc1C -28.2%

inhibition, active:
C=CCCC(=O)Nc1nc(C)c(-c2csc(Nc3ccc(Cl)cc3)n2)s1 28.8%
Cc1ccc(Nc2nc(-c3ccc(O)cc3O)cs2)nc1 29%
CCc1ccc2nc3sc(C(=O)Nc4nnc(CC)s4)c(N)c3cc2c1 65.8%
CCc1cccc(CC)c1NC(=O)COc1ccccc1C(=O)c1cc(C#N)c(=O)n(C2CCCCC2)c1 26.5%
O=C(NCc1cccs1)C1CCN(S(=O)(=O)c2ccc(Cl)cc2)CC1 49.3%
CC(=O)c1c(C)n(-c2ccc(N(C)C)cc2)c2ccc(OCC(N)=O)cc12 26.2%
Oc1ccc(/C=N/Nc2nc(-c3ccccc3F)nc3ccccc23)c(O)c1 55%
Cc1nc2ccccc2nc1N/N=C/c1ccc(O)cc1O 36.9%
O=C(NNc1c2ccccc2nc2ccccc12)c1cc2ccccc2cc1O 76.5%
O=C(Nc1ccc(OC(F)(F)F)cc1)c1ccc2c(c1)no[n+]2[O-] 32%
COc1cc(/C=N/Nc2nc3ccccc3s2)ccc1O 45.3%
N#C/C(=C/c1ccc(N2CCCCC2)o1)C(=O)NCCc1c[nH]c2ccccc12 31.4%
Oc1c(Cl)cc(Cl)c(Cl)c1Cc1c(O)c(Cl)cc(Cl)c1Cl 27%
COc1ccc(CCNC(=O)/C(C#N)=C2\N=C(NC(=O)c3cccs3)c3ccccc32)cc1 28.2%
COc1ccc(C(=O)Nc2ccccc2C(=O)N/N=C/c2ccc(O)c(OC)c2)cc1 33.6%
Cc1ccc(Cn2nnc3c(=O)[nH]c(C4CCN(S(=O)(=O)/C=C/c5ccccc5)CC4)nc32)cc1 31.4%
Cc1cccc(-c2nc(Nc3ccc(O)cc3)c3ccccc3n2)c1 30.6%
